This note sets out measurements from PubChem BioAssay.

Molecules are shown by their SMILES. Activity calls are given as the source filed them.

Assay [1] is described as follows: small molecules captured by biotinylated probe aFSTL3 – biochemical, small-molecule microarray, fluorescence 635/667, stem cell growth factor project, primary screen (AID 1064).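 Further: measures binding of the biotinylated anti-FSTL3 antibody to printed compounds.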 The note with it: higher = more signal.
Assay [2] can be described thus: binders from COS7 lysate, DM2A8 probe, primary screen, torsin A project, cell lysate, small-molecule microarray, fluorescence 635/667 (AID 1065). The note with it: higher = more signal, COS7 lysate expressing mutant human TOR1A.
Assay [3] can be described thus: small molecules captured by biotinylated probe aFGF2 – biochemical, small-molecule microarray, fluorescence 635/667, stem cell growth factor project, primary screen (AID 1067).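 Further: measures binding of biotinylated aFGF2 protein to printed compounds on slides; z-score merges feature fluorescence and signal-to-noise across triplicate slides.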 Conditions: higher = more signal.
A short description of assay [4]: small molecules captured by biotinylated probe aFGF10 – biochemical, small-molecule microarray, fluorescence 635/667, stem cell growth factor project, primary screen (AID 1071).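 Further: score merges 667 nm spot intensity and signal to noise from triplicate slides.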 Conditions: higher = more signal.
Assay [5] deals with Neurogenic locus notch homolog protein 2 (Homo sapiens) (UniProt Q04721). In words: small molecules binding Notch2 protein – biochemical, small-molecule microarray, 635 nm fluorescence, stem cell growth factors, primary screen (AID 1073). The note with it: higher = more signal.
Assay [6] has as its target Pro-neuregulin-1, membrane-bound isoform (Homo sapiens) (UniProt Q02297). The assay can be described thus: small molecules binding neuregulin-1 protein – biochemical, small-molecule microarray, fluorescence 635/667, psychiatric disease protein project, primary screen (AID 1075).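 Further: score combines 667 nm spot fluorescence with signal to noise.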 Conditions: NRG1 binding, 635 nm fluorescence, higher = more signal.
Assay [7] has as its system Neuregulin-1 EGF-like domain. In words: small molecules binding NRG1 EGF domain – biochemical, small-molecule microarray, 635 nm fluorescence, primary screen (AID 1081).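 Further: binding of the protein to compounds printed on small-molecule microarray slides.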 The note with it: higher = more signal.
Assay [8] in a line: FRG1 expression reporter modulators in myotubes – cell-based, C2C12 myotubes, firefly/Renilla luciferase, luminescence, FRG1 inhibition for FSHD, primary screen (AID 1084). Conditions: FRG1 promoter luciferase, higher = more signal, called active from +8 up or from −8 down.
Assay [9] is described as follows: small molecules captured by biotinylated probe aFST – biochemical, small-molecule microarray, fluorescence 635/667, stem cell growth factor project, primary screen (AID 1086).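 Further: score merges 667 nm fluorescence with signal-to-noise of each printed compound spot.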 Conditions: higher = more signal.
Assay [10] is described as follows: binders of probe aHhip on microarray, primary screen, stem cell growth factor project, biochemical, small-molecule microarray, fluorescence 635/667 (AID 1087).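 Further: score merges spot fluorescence at 667nm with spot signal to noise ratio.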 Conditions: higher = more signal.
In assay [11] the test system is PRMT1 (protein arginine N-methyltransferase 1). In words: small molecules binding arginine methyltransferase PRMT1 – biochemical, small-molecule microarray, 635 nm fluorescence, primary screen (AID 1088).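 Further: binding of Prmt1 protein to compounds spotted on small-molecule microarray slides.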 The note with it: higher = more signal.
Assay [12] can be described thus: growth effects on S. cerevisiae YJM789 – YJM789 clinical isolate, OD600, 24 h, basal, primary screen (AID 1089).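 Further: growth of clinical yeast isolate S. cerevisiae YJM 789 seeded 1000 cells per well; test concentration not given here.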 Conditions: higher = more signal, called active from +8 up or from −8 down.
A short description of assay [13]: S. pombe growth modifiers, basal conditions – strain 972, OD600, 24 h, no modulator, primary screen (AID 1090).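 Further: basal condition with compound alone and no growth modifier present; test concentration not given here.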 Conditions: S. pombe 972 growth, higher = more signal, called active from +8 up or from −8 down.
Assay [14] can be described thus: budding yeast growth modifiers under rapamycin – strain BY4716, OD600, 96 h, primary screen (AID 1091). Further: test concentration not given here. Conditions: S. cerevisiae BY4716 + rapamycin, higher = more signal, called active from +8 up or from −8 down.
Assay [15] concerns the target Torsin-1A-interacting protein 2 (Homo sapiens) (UniProt Q8NFQ8). In words: small molecules binding lysate-expressed LULL1 – cell lysate, human LULL1 lysate, 635/667 nm fluorescence, primary screen (AID 1092).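 Further: probe is lysate of COS7 cells overexpressing human LULL1; score merges per-feature 667 nm fluorescence with signal-to-noise.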 The note with it: small-molecule microarray, hLULL1 lysate binding, 635 nm fluorescence; higher = more signal.
Assay [16] can be described thus: optical density change of DRC41 E. coli – strain DRC41, OD650, 24 h, E. coli filamentation project, primary screen (AID 1093).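 Further: MC1000 strain lacking acrAB efflux and sulA so SOS filamentation is blocked; test concentration not given here.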 Conditions: E. coli DRC41 growth, higher = more signal, called active from +8 up or from −8 down.
The nature of assay [17]: probe aLefty2 binding to arrayed compounds – biochemical, biotinylated probe, 635/667 nm fluorescence, primary screen (AID 1094).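 Further: score merges spot fluorescence near 667 nm with spot signal-to-noise ratio.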 Conditions: small-molecule microarray, higher = more signal.
Assay [18] has as its system Noggin (protein binding on small-molecule microarray). In words: small molecules binding Noggin protein – biochemical, 635/667 nm fluorescence, primary screen (AID 1095).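 Further: score merges 667 nm feature fluorescence with signal to noise over triplicate slides.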 The note with it: 635 nm fluorescence, higher = more signal.
In assay [19] the target is Neurogenic locus notch homolog protein 3 (Homo sapiens) (UniProt Q9UM47). The assay can be described thus: small molecules binding NOTCH3 protein – biochemical, 635/667 nm fluorescence, primary screen (AID 1096). Conditions: small-molecule microarray, 635 nm fluorescence, higher = more signal.
The nature of assay [20]: probe aEGFR binding to arrayed compounds – biochemical, biotinylated probe, 635/667 nm fluorescence, primary screen (AID 1097).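 Further: probe is a biotinylated anti-EGFR antibody binding compounds printed on slides; score combines fluorescence near 667 nm and signal to noise of each spot.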 Conditions: small-molecule microarray, higher = more signal.

Chain of Neurogenic locus notch homolog protein 2 (Homo sapiens) (Q04721 whole entry, looked up, canonical isoform): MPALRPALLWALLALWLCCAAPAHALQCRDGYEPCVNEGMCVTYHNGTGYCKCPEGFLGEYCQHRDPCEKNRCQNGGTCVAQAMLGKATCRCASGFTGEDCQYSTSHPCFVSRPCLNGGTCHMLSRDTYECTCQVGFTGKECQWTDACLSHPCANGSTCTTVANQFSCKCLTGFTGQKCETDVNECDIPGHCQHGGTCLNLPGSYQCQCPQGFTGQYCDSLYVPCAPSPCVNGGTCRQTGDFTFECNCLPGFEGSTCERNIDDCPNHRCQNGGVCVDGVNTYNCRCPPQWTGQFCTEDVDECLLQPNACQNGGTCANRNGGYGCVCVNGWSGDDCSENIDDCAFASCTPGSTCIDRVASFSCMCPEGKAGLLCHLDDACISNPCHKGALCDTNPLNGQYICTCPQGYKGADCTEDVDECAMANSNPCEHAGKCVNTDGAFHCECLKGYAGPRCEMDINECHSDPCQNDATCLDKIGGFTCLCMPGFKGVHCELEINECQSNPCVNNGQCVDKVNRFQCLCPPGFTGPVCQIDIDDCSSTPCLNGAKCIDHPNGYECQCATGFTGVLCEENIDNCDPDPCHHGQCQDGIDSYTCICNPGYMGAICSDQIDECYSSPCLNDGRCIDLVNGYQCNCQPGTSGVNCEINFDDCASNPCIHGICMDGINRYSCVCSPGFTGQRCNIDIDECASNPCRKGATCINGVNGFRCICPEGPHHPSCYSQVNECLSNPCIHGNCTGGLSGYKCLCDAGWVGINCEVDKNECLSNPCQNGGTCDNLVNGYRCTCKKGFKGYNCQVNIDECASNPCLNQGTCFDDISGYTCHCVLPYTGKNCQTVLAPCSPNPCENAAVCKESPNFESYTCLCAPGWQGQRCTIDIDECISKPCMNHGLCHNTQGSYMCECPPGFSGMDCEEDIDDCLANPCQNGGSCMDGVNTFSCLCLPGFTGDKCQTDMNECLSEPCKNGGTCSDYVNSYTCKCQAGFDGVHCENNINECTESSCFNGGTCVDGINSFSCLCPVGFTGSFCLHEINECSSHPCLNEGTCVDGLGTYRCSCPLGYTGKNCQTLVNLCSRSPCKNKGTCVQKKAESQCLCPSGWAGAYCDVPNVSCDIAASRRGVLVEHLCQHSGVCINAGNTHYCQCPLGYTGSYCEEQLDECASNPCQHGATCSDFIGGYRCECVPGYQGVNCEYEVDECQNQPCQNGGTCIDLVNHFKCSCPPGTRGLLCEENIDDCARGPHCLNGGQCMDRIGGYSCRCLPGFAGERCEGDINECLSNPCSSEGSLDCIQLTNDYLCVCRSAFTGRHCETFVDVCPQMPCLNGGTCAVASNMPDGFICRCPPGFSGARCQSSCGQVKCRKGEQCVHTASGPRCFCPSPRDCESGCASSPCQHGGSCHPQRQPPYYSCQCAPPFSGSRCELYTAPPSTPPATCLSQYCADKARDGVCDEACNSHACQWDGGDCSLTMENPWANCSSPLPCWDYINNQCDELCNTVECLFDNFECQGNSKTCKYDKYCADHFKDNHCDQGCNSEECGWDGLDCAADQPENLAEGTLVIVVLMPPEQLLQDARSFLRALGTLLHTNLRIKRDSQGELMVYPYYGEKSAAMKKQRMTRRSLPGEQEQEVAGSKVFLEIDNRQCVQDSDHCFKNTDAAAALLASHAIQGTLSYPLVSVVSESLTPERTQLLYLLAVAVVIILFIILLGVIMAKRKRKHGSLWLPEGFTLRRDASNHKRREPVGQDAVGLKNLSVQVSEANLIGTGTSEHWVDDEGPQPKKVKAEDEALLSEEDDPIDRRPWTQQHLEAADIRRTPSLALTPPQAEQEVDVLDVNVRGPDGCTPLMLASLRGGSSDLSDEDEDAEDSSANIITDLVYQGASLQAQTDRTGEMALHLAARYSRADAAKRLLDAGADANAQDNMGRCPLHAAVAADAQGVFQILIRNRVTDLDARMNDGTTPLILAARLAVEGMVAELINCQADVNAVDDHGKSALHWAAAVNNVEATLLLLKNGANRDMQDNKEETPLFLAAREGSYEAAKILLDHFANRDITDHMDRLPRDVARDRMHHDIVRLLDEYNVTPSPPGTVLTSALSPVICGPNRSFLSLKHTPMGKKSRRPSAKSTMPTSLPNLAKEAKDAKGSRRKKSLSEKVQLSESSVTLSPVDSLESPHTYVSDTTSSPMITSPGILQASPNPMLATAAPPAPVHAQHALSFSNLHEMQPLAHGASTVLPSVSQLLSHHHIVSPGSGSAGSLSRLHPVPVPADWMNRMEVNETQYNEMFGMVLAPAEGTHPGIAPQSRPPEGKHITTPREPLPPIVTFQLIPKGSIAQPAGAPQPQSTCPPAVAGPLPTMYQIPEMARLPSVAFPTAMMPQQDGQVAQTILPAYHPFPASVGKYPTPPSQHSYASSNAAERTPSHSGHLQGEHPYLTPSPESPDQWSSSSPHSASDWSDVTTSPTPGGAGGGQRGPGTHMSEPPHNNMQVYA
Chain of Torsin-1A-interacting protein 2 (Homo sapiens) (Q8NFQ8 whole entry, looked up): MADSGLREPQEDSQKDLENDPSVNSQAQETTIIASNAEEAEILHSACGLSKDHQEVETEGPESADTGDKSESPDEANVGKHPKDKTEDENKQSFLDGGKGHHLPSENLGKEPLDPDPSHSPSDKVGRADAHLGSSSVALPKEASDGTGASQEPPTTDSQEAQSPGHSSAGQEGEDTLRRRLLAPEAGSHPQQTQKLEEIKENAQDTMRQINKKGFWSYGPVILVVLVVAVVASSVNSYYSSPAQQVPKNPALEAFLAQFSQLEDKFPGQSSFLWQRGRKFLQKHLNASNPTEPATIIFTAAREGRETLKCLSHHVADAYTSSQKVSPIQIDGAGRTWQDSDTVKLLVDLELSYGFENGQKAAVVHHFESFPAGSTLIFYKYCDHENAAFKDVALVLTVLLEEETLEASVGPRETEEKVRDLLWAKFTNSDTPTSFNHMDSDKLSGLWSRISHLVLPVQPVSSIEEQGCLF
Chain of Pro-neuregulin-1, membrane-bound isoform (Homo sapiens) (Q02297 whole entry, looked up, the tested form may be a part, canonical isoform): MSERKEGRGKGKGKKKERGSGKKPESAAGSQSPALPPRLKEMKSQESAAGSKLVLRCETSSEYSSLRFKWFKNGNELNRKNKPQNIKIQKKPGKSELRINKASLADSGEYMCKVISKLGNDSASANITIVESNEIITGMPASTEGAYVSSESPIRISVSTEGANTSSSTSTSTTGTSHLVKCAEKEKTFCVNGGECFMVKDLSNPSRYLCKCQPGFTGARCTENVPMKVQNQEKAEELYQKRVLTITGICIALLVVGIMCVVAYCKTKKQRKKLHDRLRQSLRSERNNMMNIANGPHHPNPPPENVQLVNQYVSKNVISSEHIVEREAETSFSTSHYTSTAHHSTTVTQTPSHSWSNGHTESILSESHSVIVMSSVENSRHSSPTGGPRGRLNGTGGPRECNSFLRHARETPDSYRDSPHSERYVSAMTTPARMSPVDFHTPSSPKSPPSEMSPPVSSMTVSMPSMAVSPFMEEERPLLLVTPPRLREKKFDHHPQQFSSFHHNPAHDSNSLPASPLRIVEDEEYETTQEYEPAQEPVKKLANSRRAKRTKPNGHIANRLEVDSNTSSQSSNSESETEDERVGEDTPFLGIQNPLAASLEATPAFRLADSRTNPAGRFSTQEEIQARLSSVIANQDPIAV

As to `C=CCC(OC(C)=O)[C@@H]1[C@@H](N(Cc2cccc3ccccc23)C(=O)c2cccc3ccccc23)c2cc(OCCCO)ccc2N1C(=O)Cc1ccc2ccccc2c1` (stereo not given in full), the composite z-score in assay [1] was -0.101; in assay [2], -0.391; in [3], -0.116; in assay [4] it was 0.19; in assay [5], -0.168; in [6], -0.371. Moreover, the composite z-score in assay [7] was -0.648; in assay [9] it was -0.0942; in assay [10], -0.166; in assay [11], -0.254; in [15], -0.0809; in assay [17] it was -0.193. Besides, the composite z-score is 0.0493 in assay [18], 0.002 in [19] and -0.0675 in assay [20]. The z-score was -1.89 (inactive) in [8]; -0.796 (inactive) in [12]; 0.0827 (inactive) in [13]; -1.45 (inactive) in assay [14]; -0.225 (inactive) in assay [16].

For `O=C1OCCC=C[C@H]2OC34C=CCN(CCN5CCOCC5)C(=O)[C@H]3N(CCCO)C(=O)[C@@H]4C12` (stereo not given in full), the composite z-score is -0.0143 in assay [1]; -2.48 in assay [2]; -0.14 in [3]; -0.776 in assay [4]; -0.956 in assay [5]; 0.399 in [6]. Also, the composite z-score was -0.873 in assay [7]; -0.272 in assay [9]; -0.0994 in assay [10]; 0.0132 in [11]; 2.98 in [15]; -0.257 in assay [17]. For the same compound, the composite z-score is -0.293 in [18], 0.329 in assay [19] and -0.166 in assay [20]. Besides, the z-score in assay [8] is 0.122 (inactive); in assay [12] it was -0.728 (inactive); in [13], -1.14 (inactive); in assay [14] it was 0.229 (inactive); in assay [16] it was 0.922 (inactive).

For `CCOC(=O)C[C@H]1[C@H](OC(=O)c2ccc(-c3ccccc3)cc2)[C@@H](NC(=O)c2ccc3ccccc3c2)c2cc(OCCCO)ccc2N1C(=O)c1ccccc1`, the composite z-score in assay [1] is -0.211; in assay [2] it was -0.0761; in assay [3], -0.0692; in [4] it was 0.557; in assay [5] it was 0.736; in [6], -0.0077. In addition, the composite z-score in assay [7] is 0.627; in [9], 0.412; in assay [10] it was -0.0115; in [11] it was 0.712; in assay [15], 1.69; in assay [17], -0.141. Besides, the composite z-score amounted to 0.382 in assay [18], 0.842 in assay [19] and 0.0914 in assay [20]. Moreover, the z-score in assay [8] was -0.182 (inactive); in [12], 0.806 (inactive); in [13], 1.17 (inactive); in assay [14], 1.26 (inactive); in [16] it was -1.1 (inactive).

Take `CC=CC(O)C1C=CC2C(=O)N(C)C(=O)C2N1NC(=O)OC(C)(C)C` (stereo not given): the composite z-score in assay [1] is -0.0303; in assay [2] it was 0.371; in assay [3] it was -0.072; in [4] it was 0.488; in [5], 1.16; in assay [6], 0.746. Moreover, the composite z-score in assay [7] was 1.09; in assay [9], 0.449; in [10] it was 0.108; in [11], 0.534; in assay [15], 0.522; in assay [17], -0.286. In addition, the composite z-score in [18] was 0.251; in [19] it was 0.775; in assay [20], -0.0244. In addition, the z-score was 0.282 (inactive) in assay [8]; -0.219 (inactive) in [12]; 0.64 (inactive) in assay [13]; 0.0896 (inactive) in [14]; -1.13 (inactive) in assay [16].

Regarding `COCCOC(=O)N1C(=O)[C@@]2(c3cc(C#CCCO)ccc31)[C@H](c1ccc(O)cc1)N1[C@H](c3ccccc3)[C@H](c3ccccc3)OC(=O)[C@H]1[C@@H]2C(=O)N1CCc2cc(OC)c(OC)cc2C1`, the composite z-score in assay [1] was 0.0104; in assay [2] it was 0.366; in assay [3], -0.0004; in [4] it was 0.525; in assay [5], 1.36; in assay [6], 1.04. Also, the composite z-score was 1.32 in assay [7]; 0.411 in [9]; -0.271 in assay [10]; 1.52 in [11]; 2.45 in [15]; -0.0616 in [17]. In addition, the values for the composite z-score in assay [18], in [19] and in assay [20] were 1.55, 1.06 and 0.122, respectively. Also, the z-score in assay [8] is -0.994 (inactive); in [12], 0.47 (inactive); in assay [13], 0.511 (inactive); in assay [14], 1.23 (inactive); in assay [16], -0.617 (inactive).
